# From PubChem BioAssay (NCI)
# This is part of a sample that, as a whole, favours compounds with a hit. Of some 83,000 tested, about 20% had one in any assay.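 Step 1: grow cells in 96-well plates. Step 2: add test compound at a single concentration. Step 3: incubate 48 h. Step 4: record percent growth.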 Unmarked numbers belong to inactive results. Calls of active or inactive are those of the source. The calls were made as follows: active = growth percent below 10; inactive = the rest.
# What was measured:
# Assay in all cases: NCI-60 one-dose screen, 48 h (100 = growth as untreated, 0 = no growth, -100 = all killed)
# Conditions in all cases: 10 µM
# EKVX NSCLC = test system: EKVX NSCLC
# SN12C renal = test system: SN12C renal
# UO-31 renal = test system: UO-31 renal
# ACHN renal = test system: ACHN renal
# CAKI-1 renal = test system: CAKI-1 renal
# CCRF-CEM leukemia = test system: CCRF-CEM leukemia
# MOLT-4 leukemia = test system: MOLT-4 leukemia
# SR leukemia = test system: SR leukemia
# TK-10 renal = test system: TK-10 renal
# A498 renal = test system: A498 renal
Structure (SMILES),growth (EKVX NSCLC) [%],growth (SN12C renal),growth (UO-31 renal),growth (ACHN renal),growth (CAKI-1 renal),growth (CCRF-CEM leukemia),growth (MOLT-4 leukemia),growth (SR leukemia),growth (TK-10 renal),growth (A498 renal)
CNc1ccc(CSc2ccc(C)cc2)cc1,102,29.4%,24.1%,108%,73.2%,43.7%,82.6%,80.4%,–,–
c1ccc2c(-c3nc(N4CCOCC4)c4c5c(sc4n3)CCCCCC5)cccc2c1,–,99.5%,101%,100%,99.2%,96.9%,97.2%,94.8%,116%,102%
COc1ccc(-c2nc(-c3nc4cc(Cl)c(F)cc4[nH]3)c3ccccn23)cc1,–,66.3%,28%,79.1%,67.1%,35.6%,43.4%,33.7%,64.7%,32.4%
CC(=O)N1C/C(=C/c2ccc(Cl)cc2)C(=O)/C(=C/c2ccc(Cl)cc2)C1,–,-42.4% (active),-88.8% (active),-46.1% (active),-15% (active),-13.3% (active),0.236% (active),-15.1% (active),-15.7% (active),-5.57% (active)
Cc1cc(C)c2c(n1)sc1c(Nc3ccc(Cl)cc3)ncnc12,–,-20.9% (active),-19.8% (active),1.33% (active),12.1%,4.05% (active),-6.2% (active),3.86% (active),47.7%,-9.23% (active)
COc1cc(Cl)cc(-c2nn(-c3cccc(NC(=O)c4ccc(N5CCOCC5)c(C(F)(F)F)c4)c3)cc2-c2ccncc2)c1,–,79.8%,40.7%,50.1%,46.7%,31.7%,38.3%,18.4%,90.6%,31.5%
COc1cc(Cl)cc(-c2nn(-c3cccc(NC(=O)Nc4cc(C(F)(F)F)cc(C(F)(F)F)c4)c3)cc2-c2ccncc2)c1,–,9.32% (active),-0.18% (active),10.3%,8.99% (active),-22% (active),-24.6% (active),-37.9% (active),30.3%,-21.6% (active)
COC(=O)C(C(C[N+](=O)[O-])c1ccccc1)=P(c1ccccc1)(c1ccccc1)c1ccccc1 (stereo not given),–,100%,73.1%,93.9%,84.3%,77.1%,90.3%,14.6%,97.2%,59.8%
Cc1ccc(S(=O)(=O)Oc2ccc3c4c(c(=O)oc3c2)CCCCC4)cc1,–,66.2%,64.6%,78.7%,59.6%,43%,42.2%,2.57% (active),74.3%,61.8%
Clc1ccc(Sc2nc(NC3CC3)nc(Sc3ccc(Cl)cc3)n2)cc1,–,88.5%,62.3%,84.6%,51.9%,76.4%,43.8%,67.3%,112%,83.9%
COc1cc(Nc2ncnc(Nc3ccc4c(n3)NC(=O)C(C)(C)O4)n2)cc(OC)c1OC,–,18.9%,-6.15% (active),14.6%,-10.2% (active),25.1%,33.9%,9.18% (active),-36.4% (active),-75.1% (active)
O=C1/C(=C\c2ccc(Br)cc2)CN(C(=O)c2ccccc2F)C/C1=C\c1ccc(Br)cc1,–,14.4%,-53.6% (active),32.3%,7.2% (active),-10.4% (active),4.49% (active),-27.4% (active),55.2%,74.9%
COc1ccc(/C=C2/CN(CCC#N)C/C(=C\c3ccc(OC)cc3)C2=O)cc1,–,-57% (active),-43.8% (active),8.83% (active),-19.4% (active),0.103% (active),3.59% (active),-2.63% (active),16.2%,56.3%
O=C(Nc1ccc(Cl)cc1)N1NC(c2ccc(Cl)cc2)C=C1c1ccccc1 (stereo not given),–,108%,85.8%,116%,103%,58.3%,83.7%,81.4%,103%,103%
FC(F)(F)c1ccc(-c2cnc(-n3cc(COCCN4CCCCC4)nn3)nc2NC2CCCCCC2)cc1,–,60.4%,-6.86% (active),35.7%,46.6%,-5.93% (active),-24.1% (active),-37.4% (active),-14% (active),66%
COc1ccc2c(c1)O/C(=C\c1ccc([N+](=O)[O-])s1)C2=O,–,41.6%,24%,25.4%,44.2%,10.1%,10.7%,12.1%,42.5%,85.1%
C[C@@H]1C=C2C(=O)O[C@@H]3CC[C@H](C1)[C@]23O,–,81%,63.4%,72.3%,50.6%,18.6%,62.8%,18.6%,75.8%,129%
COc1cc(Cl)cc(-c2nn(-c3cccc(NC(=O)Nc4ccc(Cl)c(C(F)(F)F)c4)c3)cc2-c2ccncc2)c1,–,13.8%,11.1%,8.78% (active),9.38% (active),1.88% (active),-9.68% (active),-27.5% (active),37.5%,-9.18% (active)
O=C1/C(=C\c2ccccc2)CN(C(=O)c2ccccc2)C/C1=C\c1ccccc1,–,5.88% (active),43%,3.54% (active),33.3%,-0.797% (active),2.87% (active),-33% (active),69.8%,45.1%
Nc1ccccc1NC(=O)CCCCC(=O)Nc1ccc2c(c1)/C(=C/c1ccc[nH]1)C(=O)N2,–,66.9%,72.2%,92.7%,81.6%,50.7%,47.7%,62.7%,68.2%,-5.06% (active)
COc1cc2cc3c(nc2cc1OC)CCN3Cc1ccc(NC(=O)Nc2ccc(F)cc2F)cc1,–,79.9%,68.9%,85.2%,62.3%,71.7%,58.9%,62.1%,94.6%,49.4%
O=S(=O)(Nc1ccccn1)c1ccc(N=Nc2ccc(O)c3ncccc23)cc1,–,5.49% (active),-24.1% (active),-1.83% (active),-4.15% (active),7.55% (active),4.77% (active),0.457% (active),-1.22% (active),-11.5% (active)
CCOC(=O)C1(CC(C)C)CCOC1=O (stereo not given),–,94.7%,90.1%,98.2%,92.4%,92.2%,100%,104%,106%,107%
C#Cc1ccc(-n2c(/C=C/c3ccc(C(F)(F)F)cc3)nc3ncccc3c2=O)cc1,–,26.6%,11.6%,19%,14.9%,3.18% (active),10.2%,0.507% (active),11.4%,43.7%
Nc1c(C(=O)Nc2cccc(F)c2)sc2nc3c(cc12)C(=O)CCC3,–,37.4%,56.1%,53.6%,28%,17.9%,66.3%,16.1%,85.5%,-12.1% (active)
Cc1nc2c(c(=O)[nH]1)OCN(Cc1ccccc1)C2,–,104%,79.3%,104%,103%,90.5%,95.9%,93.6%,119%,75.5%
N=C(N)c1ccc(-c2ccc(-c3cccs3)o2)cc1,–,54.5%,65.9%,62.7%,37.8%,19.9%,-2.16% (active),-24.5% (active),96.5%,33.5%
CCOC(=O)N1C/C(=C/c2ccc(Cl)cc2)C(=O)/C(=C/c2ccc(Cl)cc2)C1,–,72.2%,45.2%,74.7%,65.5%,26%,21.5%,-5.62% (active),99.5%,79.7%
CN(C)Cc1cn(-c2ncc(-c3ccc(C(F)(F)F)cc3)c(NC3CCCCCC3)n2)nn1,–,87.5%,42.9%,92.1%,84.7%,80.6%,74.8%,39.6%,85.2%,76.9%
